BoNT F protease: BoNT/F light chain protease inhibitors, primary screen, biochemical, flow cytometry, MLPCN library; Botulinum neurotoxin type F light chain protease (Clostridium botulinum); Multiplex microsphere protease cleavage assay; inhibition, % at 10 µM; actives 0.22% (n = 360,000); in the data active = inhibition above about 35%, passing the limit was not always enough; note: plate controls were buffer without enzyme for full effect and enzyme alone for no effect
BoNT A protease: BoNT/A light chain protease inhibitors, primary screen, biochemical, flow cytometry, MLPCN library | inhibition, % at 10 µM | Botulinum neurotoxin type A light chain protease (Clostridium botulinum A str. ATCC 3502) | actives 0.17% (n = 360,000) | multiplex microsphere protease substrate cleavage; note: plate controls were buffer without enzyme for full effect and enzyme alone for no effect
Vc quorum ag: inducers of Vibrio cholerae quorum light production without autoinducers, primary screen, BH1578 luxS cqsA deficient, single point | activation, % at 18.7 µM | actives 0.16% (n = 350,000) | V. cholerae BH1578 lux reporter, luminescence, 6 h | AID 588436, 2011; in the data active = activation mostly above about 9.7%, no sharp cut-off
Anthrax LF inh2: Bacillus anthracis LF protease inhibitors, primary screen, biochemical, multiplex microsphere, MLPCN library. Lethal factor (Bacillus anthracis), P15917. multiplex microsphere protease cleavage assay. inhibition, % at 10 µM. actives 0.12% (n = 360,000). AID 588501, 2011; note: plate controls were buffer without enzyme for full effect and enzyme alone for no effect
BJeLR lethal: MLPCN primary cell-based screen for lethality selective to Ras in HRASV12 cells. actives 0.17% (n = 300,000). inhibition, % (no concentration beside the values). BJeLR (HRASV12) viability, CellTiter-Glo ATP luminescence, 48 h. AID 1554, 2009; in the data active = inhibition above about 50%
Autofluor counter: counter-screen for toxin protease inhibitors: compound fluorescence. compound autofluorescence counterscreen, microsphere flow cytometry; stronger effect = higher value. fluorescence intensity (no concentration beside the values). actives 3.1% (n = 360,000). AID 624483; in the data active = fluorescence intensity above about 16000
* = called active by the depositor. In the library only some 3.7% were active in any assay of this set; here they are far more common. Cut-off read from the data, not from the text of the source, unless noted: active = inhibition above about 30%; inconclusive = no clear call, values can overlap the other calls; inactive = below that.

COc1cc(OC)nc(Nc2nc(C(N)Cc3ccc(C(F)(F)F)cc3)cs2)n1 (stereo not drawn) was read as BoNT F protease -18, BoNT A protease 0, Vc quorum ag 4, Anthrax LF inh2 -4 and Autofluor counter 3038.
Screening O=c1[nH]c(=O)n(Cc2ccco2)c2c1C(C(F)(F)F)(C(F)(F)F)N=C(CCC1CCCCC1)N2 returned BoNT F protease -11, BoNT A protease 4, Anthrax LF inh2 -4, BJeLR lethal 0 and Autofluor counter inconclusive.
For COc1ccc(C(C)=O)cc1CN1C(=O)C(C)N(c2ccc(C)cc2)C1=O (stereo not drawn) the results were BoNT F protease 5, BoNT A protease inconclusive, Vc quorum ag inactive, Anthrax LF inh2 -7, BJeLR lethal 2 and Autofluor counter 18676*.
OC[C@@H]1CN(Cc2ccc3c(c2)OCO3)C[C@H](n2cnc3c(NC4CCCC4)ncnc32)O1 was read as BoNT F protease 5, BoNT A protease 0, Vc quorum ag -9, Anthrax LF inh2 7 and Autofluor counter 3740.
Screening O=C(c1cc([N+](=O)[O-])ccc1N1CCOCC1)N1CCN(c2ccccc2)CC1 returned BoNT F protease 3, BoNT A protease 1, Vc quorum ag 0, Anthrax LF inh2 -3, BJeLR lethal 56* and Autofluor counter 6322.
Screening O=C(NCc1ccccc1)NC1(C(=O)N2CCOCC2)CCCCC1 returned BoNT F protease 5, BoNT A protease 0, Anthrax LF inh2 -2, BJeLR lethal 3 and Autofluor counter 2828.
Screening CC1(C)NC(=O)N(CC(O)CN2CCCCC2)C1=O (stereo not drawn) returned BoNT F protease 1, BoNT A protease inconclusive, Vc quorum ag inactive, Anthrax LF inh2 1, BJeLR lethal 4 and Autofluor counter 19639*.
CCOC(=O)N1CCN(C(=S)NC)CC1 was read as BoNT F protease 4, BoNT A protease -1, Vc quorum ag inactive, Anthrax LF inh2 2, BJeLR lethal 6 and Autofluor counter 3344.
Screening O=C(O)c1ccc2[nH]c3c(c2c1)CSCC3 returned BoNT F protease 7, BoNT A protease 4, Vc quorum ag inactive, Anthrax LF inh2 1, BJeLR lethal -8 and Autofluor counter 20934*.
O=C(c1ccccc1OCc1ccccc1Br)N1CCN(c2ncccn2)CC1 was read as BoNT F protease -5, BoNT A protease -1, Vc quorum ag -2, Anthrax LF inh2 -1, BJeLR lethal 5 and Autofluor counter 16398*.
For COc1ccccc1N1CCN(Cc2ccccc2Cl)CC1 the results were BoNT F protease -7, BoNT A protease -3, Vc quorum ag -2, Anthrax LF inh2 -9, BJeLR lethal -2 and Autofluor counter 23767*.
`CCc1c(C)sc(NC(=O)c2ccco2)c1C(=O)N1CCCCC1` gave BoNT F protease 1, BoNT A protease 2, Vc quorum ag 0, Anthrax LF inh2 0, BJeLR lethal -15 and Autofluor counter 22698*.
Screening Cc1ccc(Cc2c(-c3ccccc3)nc3c(Cl)cc(C(F)(F)F)cn23)cc1 returned BoNT F protease -5, BoNT A protease 0, Anthrax LF inh2 -11 and Autofluor counter 4801.
Screening CC1=C(C(=O)N(C)C)CC(CC(=O)NC2CCCC2)C(=O)N1Cc1ccccc1 (stereo not drawn) returned BoNT F protease 3, BoNT A protease 0, Vc quorum ag 0, Anthrax LF inh2 -6 and Autofluor counter 3592.
Screening COC(=O)COc1ccc(S(=O)(=O)NCc2cccnc2)cc1C returned BoNT F protease 10, BoNT A protease 6, Vc quorum ag 0, Anthrax LF inh2 1, BJeLR lethal 6 and Autofluor counter 17503*.
`CC1(C(=O)Nc2cnc3ccccc3c2)CCN1C(=O)c1ccccc1CCc1ccccc1` (stereo not drawn) gave BoNT F protease -5, BoNT A protease 0, Vc quorum ag inactive, Anthrax LF inh2 3 and Autofluor counter 4011.
`CCCc1cc(C(=O)OC)c(NC(=O)OCC)s1` gave BoNT F protease 11, BoNT A protease inconclusive, Vc quorum ag 3, Anthrax LF inh2 -12, BJeLR lethal 5 and Autofluor counter 18061*.
